Source: PubChem BioAssay
Shown are actives, neighbours in structure and some others; about 2.4% of the full set was active somewhere.
TDP1 inh = blocks human tyrosyl-DNA phosphodiesterase 1; Q9NUW8; recombinant TDP1, AlphaScreen DNA substrate cleavage; Potency, µM (highest dose often 130 µM), without a hit: top-dose activity change, negative = inhibition, usual class: inhibitors; actives 0.28% (n = 350,000); note: % is set by controls: 0 for no effect and ±100 for the full control effect; nearly all actives have a fitted effect of over 40% in size
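AlphaScreen read-out: signal falls as enzyme removes the 3' tyrosine-FITC from a 5'-biotinylated DNA oligo (15 nM, 5 min, RT). Enzyme was E. coli-made recombinant Tdp1 at 1 nM, exposed to compound for 15 min beforehand; beads 10 ug/ml, 10 min.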
Pol kappa inh-1 = blocks human DNA polymerase kappa activity | Q9UBT6 | purified Pol kappa, fluorescent DNA synthesis assay, 10 min | Potency, µM (highest dose often 107 µM), without a hit: top-dose activity, negative = inhibition, actives largely listed as inhibitors | actives 0.53% (n = 400,000); note: % is set by controls: 0 for no effect and ±100 for the full control effect
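Inhibition of 10 nM Pol kappa is measured by a fluorescent read-out at 0 and 10 min following addition of 50 nM substrate (final), with a 15-min room-temperature compound preincubation.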
POLI inh = DNA polymerase iota (human) inhibition. Q9UNA4. Pol iota fluorescent replication assay, 10 min. Potency, µM (top dose mostly 115 µM), inactives show at the top dose activity, negative = inhibition, most hits filed as inhibitors. actives 1% (n = 390,000). AID 588590
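Pol iota at 10 nM preincubated 15 min with compounds at room temperature; reaction started with fluorescent substrate, 50 nM final. Fluorescence read kinetically at 0 and 10 min; buffer-only wells as negative control.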
Pol beta inh = inhibitors of human DNA polymerase beta | Potency, µM (top dose mostly 114 µM), without a hit: at the top dose activity change, negative = inhibition, usual class: inhibitors | P06746 | Pol beta primer extension/strand displacement, fluorescence kinetic | actives 1.3% (n = 340,000); note: % is set by controls: 0 for no effect and ±100 for the full control effect
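Pol beta (10 nM) was preincubated with compound for 15 min at room temperature. The reaction was then started with 50 nM substrate and read immediately and after a further 10 min at room temperature.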
Pol eta inh-1 = DNA polymerase eta (human) inhibition. actives 1.2% (n = 390,000). recombinant Pol eta, fluorescent DNA replication assay. AID 588591. Potency, µM (top dose mostly 114 µM), for the others: at the top dose activity change, negative = inhibition, most hits filed as inhibitors; note: % is set by controls: 0 for no effect and ±100 for the full control effect
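Pol eta (10 nM) was preincubated with compounds for 15 min at room temperature, after which fluorescent replication substrate (50 nM final) was added to start the reaction. Fluorescence was read kinetically at 0 and 10 min.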
PGK validate = blocks T. brucei phosphoglycerate kinase | actives 79% (n = 500) | shares compounds with Pol kappa inh-1 | Potency, µM (highest dose often 57.5 µM), inactives show at the highest dose activity change, negative = inhibition, hits mostly inhibitors | AID 686980 | TbPGK coupled GAPDH assay, Kinase-Glo luminescence; note: % is set by controls: 0 for no effect and ±100 for the full control effect; nearly all actives have a fitted effect of over 65% in size
Target sequence (P07378 whole entry, looked up): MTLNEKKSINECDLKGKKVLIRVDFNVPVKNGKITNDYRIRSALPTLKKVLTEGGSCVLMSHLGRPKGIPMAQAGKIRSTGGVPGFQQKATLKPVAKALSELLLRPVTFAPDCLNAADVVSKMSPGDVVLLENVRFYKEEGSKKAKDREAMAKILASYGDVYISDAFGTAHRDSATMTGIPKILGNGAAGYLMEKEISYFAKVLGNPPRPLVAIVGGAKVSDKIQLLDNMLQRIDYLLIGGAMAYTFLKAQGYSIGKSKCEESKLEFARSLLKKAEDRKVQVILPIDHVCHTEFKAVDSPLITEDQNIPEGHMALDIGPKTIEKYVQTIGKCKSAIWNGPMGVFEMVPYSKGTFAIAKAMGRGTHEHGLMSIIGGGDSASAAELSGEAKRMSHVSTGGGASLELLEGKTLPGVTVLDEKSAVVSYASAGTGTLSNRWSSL
Pol iota confirm = Human Pol iota inhibitor confirmatory assay; AID 720496; actives 77% (n = 1,500); Pol iota primer extension, TAMRA/BHQ fluorescence; Potency, µM, most hits filed as inhibitors; shares compounds with Pol kappa inh-1
Pol kappa inh-2 = Pol kappa (human) inhibition, cherry-pick confirmation; shares compounds with Pol eta inh-1; AID 720501; actives 76% (n = 920); purified Pol-kappa, fluorescent strand-displacement substrate; Potency, µM, actives largely listed as inhibitors
Pol eta inh-2 = confirmation of human DNA polymerase eta inhibitors. Potency, µM, most hits filed as inhibitors. actives 64% (n = 2,600). Pol eta primer extension, TAMRA/BHQ fluorescence, 10 min. shares compounds with Pol eta inh-1
* marks the source's active call; other numbers are inactive results; ? = inconclusive; / = not tested or not shown; [ ] = another dose, or the depositor's remark. Calls come from the whole dose curve; as a rule, active = well fitted curve in the direction sought with a large enough effect; inconclusive = small, poorly fitted or top-dose-only effect, or another doubt; inactive = no such curve, though single readings can be large; an effect the other way counts as inactive or inconclusive. Potency is the fitted concentration of half-maximal effect.

SMILES	TDP1 inh	Pol kappa inh-1	POLI inh	Pol beta inh	Pol eta inh-1	Pol iota confirm	Pol kappa inh-2	Pol eta inh-2	others
COc1ccc(NC(=O)COC(=O)c2cccc(S(=O)(=O)N(C)C)c2)cc1	-2%	-5%	35%	-4%	-7%	/	/	/
CCc1ccccc1NC(=O)c1ccc(Cn2nc(N3CCN(c4ccccc4)CC3)ccc2=O)o1	0%	?	79µM*	16µM*	-4%	?	34*	76*
COc1ccc2cc1Oc1ccc(cc1)CC1c3cc(c(OC)cc3CCN1C)Oc1c(OC)c(OC)c(OC)c3c1C(C2)N(C)CC3 (stereo not drawn)	17%	-12%[60.1 µM]	/	/	/	/	/	/
CC(=O)Nc1cccc(NC(=O)CSc2nc(C3CC3)nc3ccccc23)c1	/	-4%	28%	?	-17%	/	/	/
CC[C@H](C)[C@H](NC(=O)[C@H](CC(=O)O)NC(=O)[C@H](CC(C)C)NC(=O)[C@H](NC(C)=O)C(c1ccccc1)c1ccccc1)C(=O)N[C@H](C(=O)N[C@@H](Cc1c[nH]c2ccccc12)C(=O)O)[C@@H](C)CC	8%	11%[60.1 µM]	/	/	/	/	/	/
CCOc1ccc(NC(=O)CCS(=O)(=O)c2ccc(Br)cc2)cc1	-10%	8%	-13%	28µM*	18µM*	/	/	76*	PGK validate=?
O=C(O)C1Nc2c(Cl)cc(Cl)c(Cl)c2C2C=CCC12 (stereo not drawn)	/	28µM*	10µM*	/	14µM*	21*	/	24*
Cc1nc2ccc(C(=O)O)cc2c2c1CC(C)S2 (stereo not drawn)	20µM*	32µM*	5µM*	22µM*	2.5µM*	19*	/	9.5*
Oc1ccc(/C=N/NC(=S)Nc2cccnc2)c(O)c1O	/	2.2µM*	?	?	?	2.7*	3*	3*
Nc1ccc(Nc2ccccc2)c(S(=O)(=O)O)c1	56µM*	79µM*	11µM*	11µM*	16µM*	47*	8.4*	38*
Cc1nc(Nc2nc(CSc3nc4ccccc4[nH]3)cc(=O)[nH]2)nc2ccccc12	5%	1%	64%	0%	-11%	/	/	/
CC1CCN(C(=O)COC(=O)c2ccc([N+](=O)[O-])o2)CC1	0%	-6%	50µM*	/	50µM*	/	/	?
CC1(C)CCC[C@@]2(C)C1CC[C@@](C)(O)[C@@H]2CC[C@@](C)(O)C1CO1 (stereo partly drawn)	-1%	/	/	/	/	/	/	/
O=C(CSc1nc(-c2ccc(F)cc2)nc2c1Cc1ccccc1O2)Nc1ccc(C(=O)O)cc1	5µM*	?	1.4µM*	4.5µM*	?	7.5*	7.5*	/	PGK validate=2.1µM*
O=C(Nc1ccc(-c2nc3ncccc3o2)cc1)c1ccc([N+](=O)[O-])o1	7%	-9%	?	50µM*	11µM*	75*	/	76*
CC(CS(=O)(=O)c1ccc2c(c1)NC(=O)CS2)C(=O)NCc1ccccc1Cl (stereo not drawn)	8.9µM*	?	45µM*	100µM*	18µM*	?	/	34*	PGK validate=1.8µM*
Cc1cc(NC(=O)CSc2nc3c(c(-c4cccnc4)c2C#N)CCC3)no1	0%	2%	28%	1%	?	38*	38*	/
O=C(CN1C(=O)/C(=C/c2ccco2)SC1=S)Nc1ccc(C(=O)O)c(O)c1	/	-8%	-14%	11µM*	3.5µM*	15*	/	6.7*	PGK validate=33µM*
O=C(O)CCCNc1cc(N2CCN(C(=O)c3ccco3)CC2)c2noc3c2c1C(=O)c1ccccc1-3	5%	32µM*	32µM*	16µM*	10µM*	27*	?	9.5*
Cc1ccc(/C=C2/C(=O)c3ccc(C(=O)O)cc3C2=O)o1	3.5µM*	5µM*	?	25µM*	4µM*	24*	11*	8.5*
Nc1ccc(C(=O)O)c(O)c1	6%	-13%	-13%	-13%	-13%	/	/	/
O=C(N/N=C/c1cc(Cl)c(O)c(Cl)c1)c1cc2c(ccc3ccccc32)o1	-15%	?	?	28µM*	22µM*	?	75*	43*
CCOc1ccc(Nc2ccc(N)c(S(=O)(=O)O)c2)cc1	/	32µM*	11µM*	/	11µM*	75*	75*	38*
CCOc1cc(/C=N/NC(N)=O)ccc1OC(=O)c1ccc(C)cc1	3%	/	/	6%	/	/	/	/
CCCC1=NN2C(=N)/C(=C\c3cc(C)n(Cc4ccccc4)c3C)C(=O)N=C2S1	9%	-23%	20%	1%	-13%	/	/	/
SMILES	TDP1 inh	Pol kappa inh-1	POLI inh	Pol beta inh	Pol eta inh-1	Pol iota confirm	Pol kappa inh-2	Pol eta inh-2	others
Nc1cc(S(=O)(=O)O)cc([N+](=O)[O-])c1O	0%	28µM*	7.9µM*	-14%	4.5µM*	8.4*	/	5.4*	PGK validate=2.9µM*
COC(=O)c1ccccc1NC(=O)CCS(=O)(=O)c1ccc(Br)cc1	/	20µM*	-99%	2.5µM*	3.5µM*	21*	15*	27*	PGK validate=?
Cc1sc2nc(SCC(=O)N3CC(C)OC(C)C3)n(C)c(=O)c2c1C (stereo not drawn)	3%	-9%	?	?	16µM*	/	/	?
Cc1cc(NC(=O)CN(C)S(=O)(=O)c2ccc3c(c2)CCC(=O)N3)ccc1Br	2%	-14%	7%	-1%	-6%	/	/	/
Cc1ccc(NC(=O)CCC(=O)N2CCSc3ccccc32)cc1	8%	2%	-6%	1%	7%	/	/	/
COc1ccccc1NC(=O)c1sc2nc(C)c(C(=O)Nc3ccc(C)cc3C)c(-c3ccccc3Cl)c2c1N	3%	4%	0%	16%	-4%	/	/	/
Cc1noc(C)c1S(=O)(=O)NCCc1csc2nc(-c3ccc(Cl)cc3)nn12	3%	-10%[60.1 µM]	-1%	1%	0%	/	/	/
O=C1CSC(=S)N1Cc1cccnc1	9%	-19%	?	-24%	?	/	/	?
Cc1occc1C(=O)Nc1sc2c(c1C(N)=O)CCCCC2	2%	-30%	?	-2%	5%	/	/	/
O=C1CCCC2=C1C(c1ccco1)Nc1ccc3ccccc3c12 (stereo not drawn)	?	28µM*	6.3µM*	6.3µM*	2µM*	7.5*	/	19*	PGK validate=15µM*
